# Results reported in PubChem BioAssay (NCATS).
# Inconclusive results are not listed. Entries that show only a call come without a potency. The source made the active and inactive calls. Unless noted, calls come from the whole dose curve; as a rule, active = well fitted curve in the direction sought with a large enough effect; inconclusive = small, poorly fitted or top-dose-only effect, or another doubt; inactive = no such curve, though single readings can be large; an effect the other way counts as inactive or inconclusive.
# Key:
# [1] = S16 Schwann cell viability assay (CellTiter-Glo assay) (AID 624031); conditions: S16 rat Schwann cells viability, 24 h; series mostly up to 57.5 µM;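 note: cellular ATP luminescence as a viability measure; nearly all actives have a fitted effect of over 70% in size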
# Summary of the method: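 Native S16 rat Schwann cells, 500-750 cells/well in DMEM with 10% FBS, dosed with compound after overnight culture and incubated 24h at 37 degree Celsius/5% CO2. Viability by CellTiter-Glo luminescence; % activity normalized to no-cell wells and DMSO-treated cells.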
# [2] = S16 Schwann cell PMP22 intronic element firefly luciferase assay (AID 624032); conditions: S16 rat Schwann cells, PMP22 element FLuc, 24 h; series mostly up to 57.5 µM; note: nearly all actives have a fitted effect of over 30% in size
# Summary of the method: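 Rat S16 Schwann cells stably carrying a PMP22 intronic element-driven Fluc reporter were seeded overnight, then exposed to compounds for 24 h at 37 °C. Luminescence was normalized to PTC124 (positive control) and DMSO (0% activity).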
# AA1029 = test: qHTS profiling for inhibitors of Plasmodium falciparum proliferation (AID 504749); note: nearly all actives have a fitted effect of over 60% in size; conditions: P. falciparum in erythrocytes, SYBR Green DNA, 72 h; series mostly up to 28.7 µM
# Summary of the method: (§1)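 Quantitative HTS: compounds pinned into medium, infected erythrocytes added (0.3% parasitemia, 2.5% hematocrit), 72 h culture at 37 C under 5% CO2. Saponin/Triton lysis with SYBR Green I, overnight RT, then fluorescence read.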
# CP211 = test: as above; conditions: P. falciparum in erythrocytes, SYBR Green DNA, 72 h; series mostly up to 28.7 µM
# Summary of the method: as §1
# CP217 = test: as above; conditions: P. falciparum in erythrocytes, SYBR Green DNA, 72 h; series mostly up to 28.7 µM
# Summary of the method: as §1
# CP252 = test: as above; conditions: P. falciparum in erythrocytes, SYBR Green DNA, 72 h; series mostly up to 28.7 µM
# Summary of the method: as §1
# CP260 = test: as above; conditions: P. falciparum in erythrocytes, SYBR Green DNA, 72 h; series mostly up to 28.7 µM
# Summary of the method: as §1
# CP297 = test: as above; conditions: P. falciparum in erythrocytes, SYBR Green DNA, 72 h; series mostly up to 28.7 µM
# Summary of the method: as §1
# N140 = test: as above; conditions: P. falciparum in erythrocytes, SYBR Green DNA, 72 h; series mostly up to 28.7 µM
# Summary of the method: as §1
# PC15 = test: as above; conditions: P. falciparum in erythrocytes, SYBR Green DNA, 72 h; series mostly up to 28.7 µM
# Summary of the method: as §1
# [3] = NCATS anti-infectives library activity on the primary C. elegans qHTS viability assay (AID 1745855; calls by dose curve; note: potency is the fitted concentration of half-maximal effect); conditions: C. elegans worm area imaging, day 7; series mostly up to 41.8 µM
# Summary of the method: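 GFP read-out by 488 nm laser cytometry at day 0, 3 and 7, gated on object perimeter, area and peak intensity, scored viability of PE254-GFP-FLuc worms exposed to compound in S medium with bacterial capsules at 21 °C.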
# [4] = qHTS assay for small molecule antagonists of peroxisome proliferator-activated receptor delta signaling (AID 588535; active = well fitted inhibition curve with a large enough effect in the signal ratio, with a control signal flat, not every such curve was filed as active; the % refers to the signal ratio;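 for max response: cells co-treated with a PPAR-delta agonist as stimulator during compound exposure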); conditions: HEK293T PPARd-UAS-bla, beta-lactamase FRET ratio, 18 h; 460 nm channel
# Summary of the method: (§2)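 Inhibition of PPAR-delta response element-driven beta-lactamase expression is measured in HEK293T cells exposed to a compound titration series for 18 hrs at 37 C. Half-maximal inhibition comes from Hill equation fitting.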
# [5] = target: Peroxisome proliferator-activated receptor delta (Homo sapiens) (UniProt Q03181); test: as above; conditions: HEK293T PPARd-UAS-bla, beta-lactamase FRET ratio, 18 h; series mostly up to 76.7 µM
# Chain of Peroxisome proliferator-activated receptor delta (Homo sapiens) (Q03181 whole entry, looked up): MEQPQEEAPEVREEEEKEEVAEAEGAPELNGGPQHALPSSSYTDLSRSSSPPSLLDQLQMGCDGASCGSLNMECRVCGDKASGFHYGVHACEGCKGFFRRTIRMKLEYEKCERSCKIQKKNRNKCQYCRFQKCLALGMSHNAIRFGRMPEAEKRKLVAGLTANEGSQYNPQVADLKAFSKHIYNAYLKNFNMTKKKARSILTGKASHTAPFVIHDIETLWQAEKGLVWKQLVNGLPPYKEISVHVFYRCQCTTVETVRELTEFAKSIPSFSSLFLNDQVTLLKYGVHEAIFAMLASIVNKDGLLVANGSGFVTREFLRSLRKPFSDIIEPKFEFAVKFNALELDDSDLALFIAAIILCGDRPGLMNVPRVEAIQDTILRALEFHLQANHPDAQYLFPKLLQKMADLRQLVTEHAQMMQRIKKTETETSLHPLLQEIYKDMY
# Summary of the method: as §2
# [6] = target: Vitamin D3 receptor (Homo sapiens) (UniProt P11473); test: qHTS assay for small molecule antagonists of vitamin D receptor signaling (AID 588541; calls by dose curve;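 note: receptor activated by calcitriol during compound treatment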); conditions: HEK293T VDR-UAS-bla, beta-lactamase ratio, antagonist mode; series mostly up to 76.7 µM
# Chain of Vitamin D3 receptor (Homo sapiens) (P11473 whole entry, looked up): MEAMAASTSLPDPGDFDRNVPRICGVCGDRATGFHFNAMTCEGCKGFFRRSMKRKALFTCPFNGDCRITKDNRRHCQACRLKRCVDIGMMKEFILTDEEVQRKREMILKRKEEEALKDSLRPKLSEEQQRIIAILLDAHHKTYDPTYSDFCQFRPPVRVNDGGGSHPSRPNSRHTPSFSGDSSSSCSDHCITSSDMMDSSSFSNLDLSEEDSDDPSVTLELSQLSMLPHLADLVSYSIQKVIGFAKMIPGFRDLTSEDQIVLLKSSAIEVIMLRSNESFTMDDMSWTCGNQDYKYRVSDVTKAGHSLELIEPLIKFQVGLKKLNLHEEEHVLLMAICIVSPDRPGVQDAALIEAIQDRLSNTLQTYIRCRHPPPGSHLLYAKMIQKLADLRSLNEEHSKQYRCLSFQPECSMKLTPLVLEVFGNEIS
# Summary of the method: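 VDR-UAS-bla HEK293T cells (2000/well, 2% charcoal-stripped FBS) were treated with titrated compounds plus 1-alpha,25-dihydroxyvitamin D3 (50 nM or 3 nM final) for 16 h at 37 C. CCF4 beta-lactamase fluorescence was read; Hill fits gave IC50.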
# [7] = target: Vitamin D3 receptor (Homo sapiens) (UniProt P11473); test: qHTS assay for small molecule agonists of vitamin D receptor signaling (AID 588543; calls by dose curve); conditions: HEK293T VDR-UAS-bla, beta-lactamase ratio, 16 h; series mostly up to 76.8 µM
# Summary of the method: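 Measured: β-lactamase reporter activity (CCF4, 405 nm excitation, 460/530 nm emission) in HEK293T VDR-UAS-bla cells after 16 h compound exposure at 37 °C. Normalization against 50 nM 1α,25-dihydroxyvitamin D3 and DMSO; Hill-fit EC50.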
# [8] = target: Thyroid hormone receptor beta (Homo sapiens) (UniProt P10828); test: qHTS assay for small molecule antagonists of thyroid hormone receptor beta signaling (AID 588547; active = well fitted inhibition curve with a large enough effect in the signal ratio, with a control signal flat, not every such curve was filed as active; the % refers to the signal ratio;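 note: cells stimulated with 0.4 nM T3 agonist during compound exposure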); conditions: TR-UAS-bla HEK293, beta-lactamase ratio, antagonist mode, 18 h
# Chain of Thyroid hormone receptor beta (Homo sapiens) (P10828 whole entry, looked up): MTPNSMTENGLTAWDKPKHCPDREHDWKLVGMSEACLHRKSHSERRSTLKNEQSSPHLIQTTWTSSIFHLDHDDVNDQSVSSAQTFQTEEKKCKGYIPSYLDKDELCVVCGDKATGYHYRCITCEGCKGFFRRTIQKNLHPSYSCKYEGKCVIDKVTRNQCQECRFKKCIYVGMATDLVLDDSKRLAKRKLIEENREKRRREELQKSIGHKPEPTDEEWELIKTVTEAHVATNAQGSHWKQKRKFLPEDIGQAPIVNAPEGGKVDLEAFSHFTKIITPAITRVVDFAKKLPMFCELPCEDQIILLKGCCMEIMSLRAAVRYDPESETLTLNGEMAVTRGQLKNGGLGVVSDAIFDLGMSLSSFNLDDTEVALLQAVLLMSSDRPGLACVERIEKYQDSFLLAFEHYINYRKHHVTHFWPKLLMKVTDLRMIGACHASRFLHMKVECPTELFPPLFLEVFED
# Summary of the method: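 TR-UAS-bla GripTite HEK293 cells in 2% charcoal/dextran FBS medium were preincubated 4 h at 37 C, given compound (0.59 nM to 92 uM) plus 0.4 nM T3 (final) for 18 h, then CCF4 for 2 h at RT; Hill fit gave IC50.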
# [9] = target: Nuclear receptor subfamily 1 group I member 2 (Rattus norvegicus) (UniProt Q9R1A7); test: qHTS assay for small molecule activators of the rat pregnane X receptor (rPXR) signaling pathway (AID 651751; call rule not given here); conditions: rPXR reporter cells, luciferase (One-Glo), 24 h
# Chain of Nuclear receptor subfamily 1 group I member 2 (Rattus norvegicus) (Q9R1A7 whole entry, looked up): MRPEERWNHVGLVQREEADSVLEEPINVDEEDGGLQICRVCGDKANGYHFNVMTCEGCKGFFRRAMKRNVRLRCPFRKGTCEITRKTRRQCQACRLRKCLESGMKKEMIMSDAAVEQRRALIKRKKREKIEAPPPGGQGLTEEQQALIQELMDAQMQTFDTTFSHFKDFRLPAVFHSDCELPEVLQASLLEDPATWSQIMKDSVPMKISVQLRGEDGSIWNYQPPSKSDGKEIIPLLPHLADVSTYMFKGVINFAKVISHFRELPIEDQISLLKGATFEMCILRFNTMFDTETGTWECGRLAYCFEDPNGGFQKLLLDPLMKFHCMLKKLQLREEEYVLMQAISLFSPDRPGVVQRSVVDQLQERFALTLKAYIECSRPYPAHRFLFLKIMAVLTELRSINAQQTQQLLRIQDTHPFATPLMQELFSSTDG
# [10] = qHTS assay for small molecule activators of the human pregnane X receptor (PXR) signaling pathway (AID 720659; call rule not given here); conditions: DPX-2 HepG2 CYP3A4-luciferase, 24 h; series mostly up to 92.3 µM
# [11] = S16 Schwann cell PMP22 intronic element beta-lactamase assay (AID 624044; calls by dose curve; note: nearly all actives have a fitted effect of over 15% in size); conditions: S16 rat Schwann cells, PMP22 element beta-lactamase FRET, 24 h; series mostly up to 38.3 µM
# Summary of the method: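 Beta-lactamase reporter under a PMP22 intronic regulatory element in stable S16 rat Schwann cells; 24 h compound exposure. 460 nm blue signal normalized between DMSO (0%) and potassium clavulanate, with 535 nm FRET tracking viability; curves classed by r2 and response.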
# [12] = qHTS for differential inhibitors of proliferation of Plasmodium falciparum line GB4 (AID 1816); conditions: Potency: Plasmodium falciparum GB4 proliferation inhibition; series mostly up to 28.7 µM;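 note: parasite growth measured after 72 h incubation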
smiles,measurement,setting,value
C[C@@H](C(=O)O)c1ccc(-c2ccccc2)c(F)c1,outcome,[1],inactive
same,Potency,[2],inactive
same,Potency,AA1029,inactive
same,Potency,CP211,inactive
same,Potency,CP217,inactive
same,Potency,CP252,inactive
same,Potency,CP260,inactive
same,Potency,CP297,inactive
same,Potency,N140,inactive
same,Potency,PC15,inactive
N#CC(=C(/N)Sc1ccccc1N)/C(C#N)=C(\N)Sc1ccccc1N,Potency,[3],5.15 µM (active)
CC(C)=CCC/C(C)=C/CC/C(C)=C/CO,max response,[4],-3.54%
same,outcome,[5],inactive
same,Potency,[6],inactive
same,outcome,[7],inactive
same,activity change % (negative = inhibition),[8],1.19% (inactive)
same,max response,[9],-1.6% (inactive)
same,outcome,[10],inactive
CCOC(=O)C(CCc1ccccc1)NC1CCc2ccccc2N(CC(=O)O)C1=O (stereo not given),Potency,[11],inactive
C[N+](C)(C)CCC(=O)c1cccc2ccccc12,Potency,[12],inactive
